Reference: PubChem BioAssay (EPA / NIEHS)
Activity calls are given as the source filed them. Rule for the calls: active = hit-call score of the fitted dose curve at least 0.9, where 1 is the maximum; inactive = score below 0.9.

test: CEETOX_H295R_OHPROG: CeeTox H295R High-throughput Steroidogenesis Assay for OH-Progesterone (OHPROG) (AID 2283435); details: actives raise or lower the signal;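 for AC50: 17alpha-hydroxyprogesterone secreted into medium measured by HPLC-MS/MS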
How it was run: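 H295R, 10 uM forskolin prestim 48 h; cmpd in 0.1% DMSO 48 h; medium MTBE-extracted, HPLC-MS/MS for OH-progesterone; 7-pt std curve; bidirectional fit vs DMSO; MTT viability, chemicals diluted until viability >/=70%.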

Row | Structure (SMILES) | AC50 | outcome
1 | C[C@]12CC[C@H]3C(=CCc4cc(O)ccc43)[C@@H]1CCC2=O | 2.87 µM (active) | 
2 | CCN(CC)c1ccc(N=Nc2ccccc2)cc1 |  | inactive
3 | CCN(CC)c1ccc(C=O)cc1 |  | inactive
4 | O=C1C=CC(=O)N1c1ccccc1 |  | inactive
5 | Cc1cc(O)c(C(C)(C)C)cc1C(C)(C)C |  | inactive
6 | O=C(c1ccccc1)c1ccc(Cl)cc1 | 37.9 µM (active) | 
7 | CCn1c2ccccc2c2ccccc21 | 50 µM (active) | 
8 | CCCCCCCCCc1ccc(OCCO)cc1 |  | inactive
9 | CCCCCCCCCCCCC[N+](C)(C)Cc1ccccc1 | 0.509 µM (active) | 
10 | CSc1ccc(O)cc1C |  | inactive

test: CEETOX_H295R_CORTISOL: CeeTox H295R High-throughput Steroidogenesis Assay for Cortisol (AID 2283438); details: actives raise or lower the signal;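 note: cortisol secreted into medium quantified by LC-MS/MS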
How it was run: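 Forskolin 10 uM 48 h prestim → test cmpd in DMSO (0.1% final) 48 h → medium MTBE-extracted → LC-MS/MS cortisol vs 7-pt std curve. Gain/loss of signal fitted vs DMSO. MTT viability in same wells.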

Row | Structure (SMILES) | AC50 | outcome
11 | C[C@]12CC[C@H]3C(=CCc4cc(O)ccc43)[C@@H]1CCC2=O | 13.7 µM (active) | 
12 | CCN(CC)c1ccc(N=Nc2ccccc2)cc1 |  | inactive
13 | CCN(CC)c1ccc(C=O)cc1 |  | inactive
14 | O=C1C=CC(=O)N1c1ccccc1 |  | inactive
15 | Cc1cc(O)c(C(C)(C)C)cc1C(C)(C)C |  | inactive
16 | O=C(c1ccccc1)c1ccc(Cl)cc1 |  | inactive
17 | CCn1c2ccccc2c2ccccc21 |  | inactive
18 | CCCCCCCCCc1ccc(OCCO)cc1 |  | inactive
19 | CCCCCCCCCCCCC[N+](C)(C)Cc1ccccc1 |  | inactive
20 | CSc1ccc(O)cc1C |  | inactive

test: CEETOX_H295R_DOC: CeeTox H295R High-throughput Steroidogenesis Assay for DOC (AID 2283439); details: actives raise or lower the signal
How it was run: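 Readout: 11-deoxycorticosterone in culture medium by reverse-phase C18 HPLC with ESI+ tandem MS after MTBE extraction. Cells: H295R, forskolin-primed (10 uM, 48 h), chemical-treated 48 h; DMSO 0.1% final. Activity fitted bidirectionally versus DMSO.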

Row | Structure (SMILES) | AC50 | outcome
21 | C[C@]12CC[C@H]3C(=CCc4cc(O)ccc43)[C@@H]1CCC2=O | 0.811 µM (active) | 
22 | CCN(CC)c1ccc(N=Nc2ccccc2)cc1 |  | inactive
23 | CCN(CC)c1ccc(C=O)cc1 | 59.2 µM (active) | 
24 | O=C1C=CC(=O)N1c1ccccc1 |  | inactive
25 | Cc1cc(O)c(C(C)(C)C)cc1C(C)(C)C |  | inactive
26 | O=C(c1ccccc1)c1ccc(Cl)cc1 |  | inactive
27 | CCn1c2ccccc2c2ccccc21 |  | inactive
28 | CCCCCCCCCc1ccc(OCCO)cc1 |  | inactive
29 | CCCCCCCCCCCCC[N+](C)(C)Cc1ccccc1 | 0.337 µM (active) | 
30 | CSc1ccc(O)cc1C |  | inactive

test: CEETOX_H295R_ESTRADIOL: CeeTox H295R High-throughput Steroidogenesis Assay for Estradiol (AID 2283440); details: actives raise or lower the signal;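 note: estradiol secreted into medium quantified by LC-MS/MS after dansyl derivatisation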
How it was run: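 Estradiol secreted into the medium was measured by tandem mass spectrometry after liquid-liquid extraction and dansylation. Human H295R cells had been forskolin-primed (10 uM, 48 h) before a 48 h chemical exposure with 0.1% DMSO.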

Row | Structure (SMILES) | outcome | AC50
31 | CCN(CC)c1ccc(N=Nc2ccccc2)cc1 | inactive | 
32 | CCN(CC)c1ccc(C=O)cc1 | inactive | 
33 | O=C1C=CC(=O)N1c1ccccc1 | inactive | 
34 | Cc1cc(O)c(C(C)(C)C)cc1C(C)(C)C | inactive | 
35 | CCCCCCCCCc1ccc(OCCO)cc1 | inactive | 
36 | CCCCCCCCCCCCC[N+](C)(C)Cc1ccccc1 | inactive | 
37 | CSc1ccc(O)cc1C |  | 28.2 µM (active)
